# PubChem BioAssay (NCI)
# Compounds without any hit were thinned out: in the full panel of roughly 83,000, 20% have a hit.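 Step 1: grow cells in 96-well plates. Step 2: add test compound at a single concentration. Step 3: incubate 48 h. Step 4: record percent growth.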 A number with no mark means an inactive call. The source made the active and inactive calls. Rule for the calls: active = growth percent below 10; inactive = the rest.
# Tested on: HL-60(TB) leukemia
# Assay: NCI-60 one-dose screen, 48 h (100 = growth as untreated, 0 = no growth, -100 = all killed)
# Settings: 10 µM unless noted
row,SMILES,growth
1,CC/C(Cc1ccccc1)=C(\c1ccc(OCCCN(C)C)cc1)c1ccc(OC(=O)NCc2ccccc2)cc1,57.2%
2,CCOC(=O)N/N=C\C(C)=N\NC(=O)OCC,92.9%
3,CC(C)=CCc1ccc(O)c(=O)cc1C(C)C,-1.27% (active)
4,CCNC(=O)Oc1ccc(/C(=C(\C)c2ccc(Cl)cc2)c2ccc(OCCN3CCCCC3)cc2)cc1,16.8%
5,CC1(C)N=C(N)N=C(N)N1c1cccc(C#N)c1,35.7%
6,COc1ccc(-c2cc(-c3ccc(Nc4nc(Nc5ccccc5)nc(Nc5ccc(Cl)cc5)n4)cc3)nc(N)n2)cc1,101%
7,CCC1S/C(=N\N=C(\C)c2cc3cc(Cl)ccc3o2)N(c2ccccc2)C1=O (centres undefined),103%
8,CC1(C)CC(=O)C2=C(C1)N(c1ccc(F)cc1F)C(N)=C(C#N)C2c1cc(Br)ccc1F (centres undefined),99.4%
9,Cc1ccc(-c2csc(N)n2)cc1,112%
10,CCCCCCCCCCCCc1ccc(C(=O)/C=C/C(=O)O)cc1,26.6%
11,Cn1ccc2c1CC1CN(Cc3ccco3)C(=O)C1C2C(=O)O (centres undefined),98.8%
12,CN1C2CCC1/C(=C\c1ccc(Cl)cc1)C1=C2[C@@H](c2ccc(Cl)cc2)C(C#N)=C(N)O1 (some centres undefined),81.8%
13,Oc1c(CN2CCN(c3ccccc3F)CC2)cc(Br)c2cccnc12,-34.4% (active)
14,COc1ccc(-c2c(-c3ccc(OC)c(O)c3)cnc3ncnn23)cc1,106%
15,COc1cc(/C=N/Nc2ncc(-c3cc4cc5c(cc4o3)OCO5)s2)cc(OC)c1OC,14.7%
16,CCCCCCCCCCCCCC[n+]1cccc(C(N)=O)c1,-55.9% (active)
17,CCN(CC)CCOC(=O)C(c1ccccc1)(c1ccccc1)C(C)C,91.8%
18,CCN(CC)CCC(CNc1ccnc2cc(Cl)ccc12)c1ccccc1 (centres undefined),58.5%
19,CCOC(=O)CNS(=O)(=O)CC(=O)c1ccccc1,102%
20,O=C(CN1C(=O)S/C(=C\C(Cl)=C\c2ccccc2)C1=O)NC1CCS(=O)(=O)C1 (centres undefined),18.6%

row,SMILES,growth
1,CCOC(=O)c1cc2c(n1Cc1cc(OC)cc(OC)c1)-c1oncc1CCC2,5.41% (active)
2,Cc1cc(=O)n2n1-c1ccc(Cl)cc1NC(=O)C2,101%
3,O=c1[nH]c2cc(Cl)c(Cl)cc2n2cc3ncccc3c12,65.5%
4,CCOC(=O)C1=NN(c2ccccc2)C2=NC(=O)/C(=C\c3cn(-c4ccccc4)nc3-c3cc4ccccc4o3)C(=O)N12,76.4%
5,CN1CCN(Cc2ccc(NC(=O)c3cncc(C#Cc4c(N)ncc5c(F)cccc45)c3)cc2C(F)(F)F)CC1,-60.4% (active)
6,CCCCN(CCCC)CC(O)c1ccc(OCc2ccccc2)c2ccccc12 (centres undefined),-23.6% (active)
7,Cc1cc2c(-c3nc4ccccn4c3N)c(O)c(O)cc2c(O)c1-c1c(C)cc2c(-c3nc4ccccn4c3N)c(O)c(O)cc2c1O,9.95% (active)
8,[2H]C([2H])([2H])Oc1cc(F)ccc1/C=C/C(=O)/C=C(/C=C/c1ccc(F)cc1OC([2H])([2H])[2H])OB(F)F,11.6%
9,CC(C)(C)OC(=O)N1CCN(c2ccc(N)cc2)C(=O)C1,102%
10,O=[N+]([O-])c1cc2ncccc2c2ncccc12,88.1%
11,c1ccc(-c2cc3cc4ccccc4cn3c2)cc1,94.6%
12,c1ccc2[nH]c(-c3ccc(Nc4nc(N5CCCCC5)nc(N5CCOCC5)n4)cc3)nc2c1,-22.7% (active)
13,CN(C)CCCn1c2c(c3cnccc3c1=O)C(=O)c1ccccc1-2,2.29% (active)
14,CN1CCN(C(=O)[C@]23CCC(C)(C)C[C@H]2C2=CC[C@@H]4[C@@]5(C)C/C(=C/c6cccnc6)C(=O)C(C)(C)[C@@H]5CC[C@@]4(C)[C@]2(C)CC3)CC1,-32.4% (active)
15,CC(=O)N(CCCCCCN(C(C)=O)C(C)=O)C(C)=O,108% [100 µM]
16,N#Cc1c(NCc2ccccc2I)sc2c1CCCCC2,100%
17,COc1ccc(-c2nc3sccn3c2-c2ccnc(NCCCNS(=O)(=O)c3ccc4ccccc4c3)n2)cc1,66.1%
18,Nc1ncc(-c2ccc3ncnc(N4CCc5cc(F)c(Cl)cc54)c3c2)cn1,56.5%
19,Cc1oc(-c2ccc(Cl)cc2Cl)cc1C(=O)Nc1nccs1,97.4%
